{
  "source": "paper PMC4336329",
  "about": "(PLoS ONE, 2015)",
  "note": "Screen size: about 310,000 compounds; about 14,000 (4.5%) showed an effect of 50% or more. Effects have a minus sign here. The full list was thinned out, with strong results kept by preference.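 Further: peak tail current of the secondary pulse compared with the same well before compound.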",
  "data": [
    {"biological_target": "human ether-à-go-go-related gene (hERG) potassium channel (human, UniProt Q12809)", "sequence (Q12809 whole entry, looked up)": "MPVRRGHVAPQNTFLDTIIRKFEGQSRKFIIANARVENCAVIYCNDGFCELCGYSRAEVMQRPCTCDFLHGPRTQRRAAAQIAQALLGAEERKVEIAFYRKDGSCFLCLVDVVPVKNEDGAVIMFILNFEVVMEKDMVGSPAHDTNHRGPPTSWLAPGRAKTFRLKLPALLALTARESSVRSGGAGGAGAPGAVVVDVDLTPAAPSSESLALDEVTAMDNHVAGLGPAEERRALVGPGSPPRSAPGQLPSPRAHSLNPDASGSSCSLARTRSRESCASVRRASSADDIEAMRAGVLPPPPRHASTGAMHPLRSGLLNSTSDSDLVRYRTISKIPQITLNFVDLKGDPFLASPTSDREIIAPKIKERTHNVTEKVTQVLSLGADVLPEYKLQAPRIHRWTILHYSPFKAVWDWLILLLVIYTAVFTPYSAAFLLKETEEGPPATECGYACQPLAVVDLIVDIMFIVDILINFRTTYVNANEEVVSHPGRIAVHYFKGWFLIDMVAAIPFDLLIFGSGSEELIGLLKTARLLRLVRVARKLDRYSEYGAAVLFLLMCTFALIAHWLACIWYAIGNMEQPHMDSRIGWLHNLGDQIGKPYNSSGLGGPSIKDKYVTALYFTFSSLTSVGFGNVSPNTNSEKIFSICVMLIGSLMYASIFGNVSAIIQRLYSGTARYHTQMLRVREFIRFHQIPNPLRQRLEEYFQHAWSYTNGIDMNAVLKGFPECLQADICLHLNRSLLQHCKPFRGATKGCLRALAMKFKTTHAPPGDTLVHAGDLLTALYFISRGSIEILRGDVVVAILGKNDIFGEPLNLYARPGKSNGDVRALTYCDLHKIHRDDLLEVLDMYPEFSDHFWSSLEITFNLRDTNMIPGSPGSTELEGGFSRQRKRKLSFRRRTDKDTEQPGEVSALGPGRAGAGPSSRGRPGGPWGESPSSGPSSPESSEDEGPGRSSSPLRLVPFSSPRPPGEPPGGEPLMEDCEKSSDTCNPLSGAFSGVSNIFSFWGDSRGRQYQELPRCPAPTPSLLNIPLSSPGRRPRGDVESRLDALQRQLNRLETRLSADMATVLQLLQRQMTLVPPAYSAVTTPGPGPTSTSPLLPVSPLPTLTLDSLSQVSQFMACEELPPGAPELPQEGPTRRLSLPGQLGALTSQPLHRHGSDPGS", "assay": "primary screen, population patch clamp on CHO cells stably expressing hERG; higher = less effect of the substance", "units": {"hERG current change (%, negative = inhibition) at 10uM": "%"}, "values": [
      {"smiles": "O=C(N=Nc1c(O)[nH]c2ccccc12)c1ccc2c(c1)OCO2", "hERG current change (%, negative = inhibition) at 10uM": 6.09},
      {"smiles": "COc1ccccc1NC(=O)C(C)OC(=O)c1cccc(-n2cnnn2)c1", "note": "(stereo not drawn)", "hERG current change (%, negative = inhibition) at 10uM": -35.2},
      {"smiles": "O=C(Nc1ccc2snnc2c1)N1CCCCC1", "hERG current change (%, negative = inhibition) at 10uM": 11.9},
      {"smiles": "CCOC(=O)C(C)/C(C)=N/NC(N)=S", "note": "(stereo not drawn)", "hERG current change (%, negative = inhibition) at 10uM": 14.4},
      {"smiles": "O=C(Cn1c(=S)[nH]c2ccccc2c1=O)NCCc1ccccc1", "hERG current change (%, negative = inhibition) at 10uM": 16},
      {"smiles": "COc1ccc(C(=O)N/C(=C\\c2ccc(OC)c(OC)c2)C(=O)N2CCCCC2)cc1", "hERG current change (%, negative = inhibition) at 10uM": 6.11},
      {"smiles": "CCc1ccc(C(=O)COC(=O)c2ccco2)cc1", "hERG current change (%, negative = inhibition) at 10uM": 9.18},
      {"smiles": "Cn1cc(C(=O)c2ccccc2)cc1-c1nc2ccccc2n1C", "hERG current change (%, negative = inhibition) at 10uM": -41.9},
      {"smiles": "CNS(=O)(=O)c1cc(OC)ccc1OC", "hERG current change (%, negative = inhibition) at 10uM": 13.2},
      {"smiles": "CN(C)CCCn1cnc2c(c1=N)C(c1ccccc1)c1ccc3ccccc3c1O2", "note": "(stereo not drawn)", "hERG current change (%, negative = inhibition) at 10uM": -75.9},
      {"smiles": "COC(=O)c1c(C(=O)OC)c(-c2ccc(C)cc2)n2c1CS(=O)C2", "note": "(stereo not drawn)", "hERG current change (%, negative = inhibition) at 10uM": -53.8},
      {"smiles": "CCOC(=O)C1CCCN(C(=O)COc2ccc(N(C)S(=O)(=O)c3ccc(C)cc3)cc2)C1", "note": "(stereo not drawn)", "hERG current change (%, negative = inhibition) at 10uM": -56.8},
      {"smiles": "Cc1noc(C)c1CSCC(=O)Nc1nc2ccc(Oc3ccccc3)cc2s1", "hERG current change (%, negative = inhibition) at 10uM": -13.6},
      {"smiles": "CN1CCN(C(=O)c2cc(=O)c3cc(Cl)ccc3o2)CC1", "hERG current change (%, negative = inhibition) at 10uM": -28.1},
      {"smiles": "O=C(O)c1cc2c(cn1)[nH]c1ccccc12", "hERG current change (%, negative = inhibition) at 10uM": 10.9},
      {"smiles": "Cc1cc(C)cc(NC(=O)N2CCCC2C(=O)Nc2ccc(-n3cnnn3)c(C)c2)c1", "note": "(stereo not drawn)", "hERG current change (%, negative = inhibition) at 10uM": -12.3},
      {"smiles": "O=C(COc1ccc([N+](=O)[O-])cc1)NCc1cccnc1", "hERG current change (%, negative = inhibition) at 10uM": -33.4},
      {"smiles": "CCOC(=O)C1(CCOC)CCN(Cc2nc(C(C)C)cs2)CC1", "hERG current change (%, negative = inhibition) at 10uM": 41},
      {"smiles": "CN(Cc1ccc(OC(F)F)cc1)C(=O)c1ccc2c(=O)n3c(nc2c1)CCC3", "hERG current change (%, negative = inhibition) at 10uM": -33.3},
      {"smiles": "CN1CCN(C(c2cc3cc4c(cc3[nH]c2=O)OCCO4)c2nnnn2C2CCCC2)CC1", "note": "(stereo not drawn)", "hERG current change (%, negative = inhibition) at 10uM": -9.91},
      {"smiles": "Cc1nn(-c2nc3ccccc3s2)c(N)c1Sc1ccc(F)cc1", "hERG current change (%, negative = inhibition) at 10uM": 7.4},
      {"smiles": "COc1cccc(C(=O)Nc2sc(C(C)C)cc2C(N)=O)c1OC", "hERG current change (%, negative = inhibition) at 10uM": -50.5},
      {"smiles": "CC(Oc1ccc(F)cc1)C(=O)Nc1cc(S(=O)(=O)N2CCOCC2)ccc1N1CCCC1", "note": "(stereo not drawn)", "hERG current change (%, negative = inhibition) at 10uM": 13.7},
      {"smiles": "CCC(=O)c1ccc(N2CCN(C(=O)COc3ccccc3F)CC2)c(F)c1", "hERG current change (%, negative = inhibition) at 10uM": -50.9},
      {"smiles": "Cl.c1cncc(CNCCc2c[nH]c3ccccc23)c1", "hERG current change (%, negative = inhibition) at 10uM": 4.01},
      {"smiles": "COCCNC(=O)COc1ccc(C)cc1C", "hERG current change (%, negative = inhibition) at 10uM": 10.4},
      {"smiles": "COCCNc1nc(SCC(=O)N2CCN(c3ccccc3)CC2)nc2ccccc12", "hERG current change (%, negative = inhibition) at 10uM": -86.9},
      {"smiles": "CCn1c(SCC(=O)NCc2ccco2)nnc1-c1cccs1", "hERG current change (%, negative = inhibition) at 10uM": -8.86},
      {"smiles": "CCOC(=O)N1CCN(C(=O)Cn2nc(C)n3nc(-c4ccc(OC)cc4)cc3c2=O)CC1", "hERG current change (%, negative = inhibition) at 10uM": 13.4},
      {"smiles": "O=C(Cn1nnc(-c2ccccc2F)n1)Nc1ccc2c(c1)OCCO2", "hERG current change (%, negative = inhibition) at 10uM": 11.3},
      {"smiles": "COC(=O)c1sccc1-n1cccc1C(=O)N1CCOCC1", "hERG current change (%, negative = inhibition) at 10uM": -44.5},
      {"smiles": "COc1ccc(N2C3=[N+](CC2(C)O)c2ccccc2CC3)cc1.[Br-]", "note": "(stereo not drawn)", "hERG current change (%, negative = inhibition) at 10uM": -44.3},
      {"smiles": "Cc1cccc(OCC(=O)Nc2ccc(C(=O)NCc3cccnc3)cc2)c1", "hERG current change (%, negative = inhibition) at 10uM": -0.608},
      {"smiles": "O=C(c1cccs1)N(C(=O)c1cccs1)c1ccccn1", "hERG current change (%, negative = inhibition) at 10uM": 9.68},
      {"smiles": "CCC1=C(OC(=O)N(CC)CC)N2C(=O)OC(=NCC(=O)OC)[C@]2(C)[C@H]2C1=CC[C@H]1C(=O)NC(=O)[C@H]12", "hERG current change (%, negative = inhibition) at 10uM": -15.5},
      {"smiles": "O=C1CC(c2ccc(F)cc2)CC(O)=C1C=NCCN1CCN(C(=O)Nc2ccccc2)CC1", "note": "(stereo not drawn)", "hERG current change (%, negative = inhibition) at 10uM": -67.8}
    ]}
  ]
}
